This is an account of results in the supplement of paper PMC7724964.

RBBP8 722-897 SAE2 (domain begin residue: 722, domain end residue: 897), Q99708, sequence (Q99708 whole entry): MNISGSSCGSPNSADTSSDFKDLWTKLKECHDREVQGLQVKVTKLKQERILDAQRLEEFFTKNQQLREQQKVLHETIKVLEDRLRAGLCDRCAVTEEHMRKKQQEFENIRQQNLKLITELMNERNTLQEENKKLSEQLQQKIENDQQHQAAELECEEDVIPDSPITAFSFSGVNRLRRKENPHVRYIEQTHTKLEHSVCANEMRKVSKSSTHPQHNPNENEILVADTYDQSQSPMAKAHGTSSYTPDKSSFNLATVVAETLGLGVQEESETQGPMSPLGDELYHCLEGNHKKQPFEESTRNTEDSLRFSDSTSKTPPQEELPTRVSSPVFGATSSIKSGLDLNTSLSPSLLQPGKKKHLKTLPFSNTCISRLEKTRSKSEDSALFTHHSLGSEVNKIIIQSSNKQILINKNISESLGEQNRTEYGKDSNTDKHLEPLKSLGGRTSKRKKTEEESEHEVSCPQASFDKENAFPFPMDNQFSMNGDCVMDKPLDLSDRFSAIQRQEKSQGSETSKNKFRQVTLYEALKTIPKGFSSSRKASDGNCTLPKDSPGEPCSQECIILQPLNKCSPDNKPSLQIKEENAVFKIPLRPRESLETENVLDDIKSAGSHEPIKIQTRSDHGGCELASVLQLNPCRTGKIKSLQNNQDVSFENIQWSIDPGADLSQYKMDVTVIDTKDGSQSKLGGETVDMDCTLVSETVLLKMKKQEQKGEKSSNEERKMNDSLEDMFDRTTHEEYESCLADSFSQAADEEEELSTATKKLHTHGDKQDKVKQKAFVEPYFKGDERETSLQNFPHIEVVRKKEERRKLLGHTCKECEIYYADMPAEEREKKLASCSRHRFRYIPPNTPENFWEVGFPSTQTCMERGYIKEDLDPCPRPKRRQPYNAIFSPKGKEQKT
SETD1A 2-220 RRM_1 (domain begin residue: 2, domain end residue: 220), O15047, sequence (O15047 whole entry): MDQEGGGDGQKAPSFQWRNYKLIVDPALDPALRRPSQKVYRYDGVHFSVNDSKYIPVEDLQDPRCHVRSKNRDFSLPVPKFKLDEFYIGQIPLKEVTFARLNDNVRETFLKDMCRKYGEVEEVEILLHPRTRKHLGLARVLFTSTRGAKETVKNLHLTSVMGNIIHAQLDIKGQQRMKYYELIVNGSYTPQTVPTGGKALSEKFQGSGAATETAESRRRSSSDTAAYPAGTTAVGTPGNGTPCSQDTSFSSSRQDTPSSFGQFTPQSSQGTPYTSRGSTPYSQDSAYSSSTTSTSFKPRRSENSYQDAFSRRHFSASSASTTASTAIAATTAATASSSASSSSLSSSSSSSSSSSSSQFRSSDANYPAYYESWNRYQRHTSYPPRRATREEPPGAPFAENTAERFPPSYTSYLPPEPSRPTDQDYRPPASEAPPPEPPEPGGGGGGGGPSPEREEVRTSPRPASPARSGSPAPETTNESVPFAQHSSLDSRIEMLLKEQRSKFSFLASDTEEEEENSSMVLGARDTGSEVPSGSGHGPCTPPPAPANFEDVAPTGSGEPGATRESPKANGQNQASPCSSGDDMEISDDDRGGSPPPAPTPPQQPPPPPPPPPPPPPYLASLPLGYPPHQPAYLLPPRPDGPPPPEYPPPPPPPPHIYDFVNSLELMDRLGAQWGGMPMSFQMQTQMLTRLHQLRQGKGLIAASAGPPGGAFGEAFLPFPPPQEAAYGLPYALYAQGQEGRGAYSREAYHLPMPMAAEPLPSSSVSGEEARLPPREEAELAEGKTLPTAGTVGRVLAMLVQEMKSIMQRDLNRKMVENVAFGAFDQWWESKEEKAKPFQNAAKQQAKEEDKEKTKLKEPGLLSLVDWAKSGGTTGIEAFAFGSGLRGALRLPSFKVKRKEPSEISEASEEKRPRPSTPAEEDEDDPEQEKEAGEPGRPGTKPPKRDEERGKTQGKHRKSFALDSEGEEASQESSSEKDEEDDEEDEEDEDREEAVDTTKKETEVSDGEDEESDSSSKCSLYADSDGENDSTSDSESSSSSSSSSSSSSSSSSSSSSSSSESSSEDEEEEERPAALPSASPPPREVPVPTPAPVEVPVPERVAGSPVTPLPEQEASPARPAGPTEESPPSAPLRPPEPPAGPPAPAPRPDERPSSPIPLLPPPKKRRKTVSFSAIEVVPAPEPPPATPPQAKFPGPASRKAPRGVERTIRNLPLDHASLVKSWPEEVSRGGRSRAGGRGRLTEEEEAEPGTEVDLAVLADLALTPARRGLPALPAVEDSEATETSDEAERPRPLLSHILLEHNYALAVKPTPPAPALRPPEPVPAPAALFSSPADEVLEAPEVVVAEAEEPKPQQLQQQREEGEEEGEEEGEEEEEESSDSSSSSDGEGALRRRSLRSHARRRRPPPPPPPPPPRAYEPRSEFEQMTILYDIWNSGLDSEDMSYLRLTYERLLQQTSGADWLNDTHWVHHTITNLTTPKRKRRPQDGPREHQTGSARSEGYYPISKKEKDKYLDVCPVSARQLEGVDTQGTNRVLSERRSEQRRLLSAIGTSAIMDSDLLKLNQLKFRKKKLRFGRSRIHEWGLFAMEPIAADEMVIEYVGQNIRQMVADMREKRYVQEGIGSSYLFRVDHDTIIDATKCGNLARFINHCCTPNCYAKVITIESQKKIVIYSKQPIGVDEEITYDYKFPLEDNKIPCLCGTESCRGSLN

In the first assay the target is T1, ARID4A 568-634 Tudor-knot (domain begin residue: 568, domain end residue: 634), P29374.
T1 chain: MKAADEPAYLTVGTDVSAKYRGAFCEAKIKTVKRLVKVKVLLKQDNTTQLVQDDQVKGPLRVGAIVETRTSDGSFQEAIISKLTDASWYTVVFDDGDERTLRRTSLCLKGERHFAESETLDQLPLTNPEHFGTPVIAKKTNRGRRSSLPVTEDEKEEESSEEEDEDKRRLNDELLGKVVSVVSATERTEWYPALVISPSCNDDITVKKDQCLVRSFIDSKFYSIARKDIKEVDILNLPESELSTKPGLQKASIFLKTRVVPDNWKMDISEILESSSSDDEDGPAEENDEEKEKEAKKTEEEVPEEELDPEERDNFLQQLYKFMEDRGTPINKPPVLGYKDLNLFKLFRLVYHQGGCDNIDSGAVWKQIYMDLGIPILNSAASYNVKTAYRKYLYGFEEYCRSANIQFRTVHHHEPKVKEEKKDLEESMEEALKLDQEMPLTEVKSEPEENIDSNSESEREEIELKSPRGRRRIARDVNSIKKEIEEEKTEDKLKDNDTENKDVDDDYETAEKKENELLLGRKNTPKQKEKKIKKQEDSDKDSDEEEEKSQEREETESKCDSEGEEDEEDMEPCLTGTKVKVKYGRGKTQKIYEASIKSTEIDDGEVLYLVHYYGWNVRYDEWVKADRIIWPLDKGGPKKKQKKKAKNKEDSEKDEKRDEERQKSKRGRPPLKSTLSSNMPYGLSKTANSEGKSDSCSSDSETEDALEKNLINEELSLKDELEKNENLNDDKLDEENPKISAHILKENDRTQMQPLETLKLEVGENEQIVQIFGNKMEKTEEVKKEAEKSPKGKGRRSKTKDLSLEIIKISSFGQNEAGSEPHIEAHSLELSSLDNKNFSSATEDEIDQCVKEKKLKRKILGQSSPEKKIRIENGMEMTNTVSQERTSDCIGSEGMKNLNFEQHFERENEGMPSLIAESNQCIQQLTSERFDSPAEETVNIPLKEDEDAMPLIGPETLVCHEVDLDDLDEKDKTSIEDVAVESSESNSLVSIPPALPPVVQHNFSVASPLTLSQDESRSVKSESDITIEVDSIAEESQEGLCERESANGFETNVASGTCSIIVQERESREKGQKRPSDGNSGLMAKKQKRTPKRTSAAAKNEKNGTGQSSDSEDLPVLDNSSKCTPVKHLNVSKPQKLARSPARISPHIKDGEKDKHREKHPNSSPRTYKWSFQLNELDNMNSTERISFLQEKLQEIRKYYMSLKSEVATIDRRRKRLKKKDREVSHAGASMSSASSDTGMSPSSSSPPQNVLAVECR
The assay can be described thus: phage ELISA signal ratio (GST-PRM binding over GST background); higher = stronger binding of peptide-phage to the PRM. The method, then: (§1)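 Phage-displayed random hexadecapeptides (Cys-free, flanked by invariant Gly linkers, fused to the M13 P8 major coat protein) were selected over 5 rounds against GST-fused human PRM domains. Individual clones from rounds 4-5 were tested by phage ELISA, and positive clones binding the target but not GST were sequenced. Values are the ELISA signal ratio of target over background (GST); the background signal is given separately.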
A general note: In an ELISA, binding on a coated surface is turned into a signal by an enzyme label.
For WGWDEMLNDPEIMRIV, the “phage ELISA signal ratio” value amounted to 12.7.

Another assay concerns the target KMT2C 1055-1137 PHD (domain begin residue: 1055, domain end residue: 1137). The assay is described as above. The method, then: as §1
Turning to WGWDEMLNDPEIMRIV, the “phage ELISA signal ratio” value amounted to 8.35.

For another assay, the target named is T2, LBR 1-67 LBR_tudor (domain begin residue: 1, domain end residue: 67), Q14739.
T2 chain: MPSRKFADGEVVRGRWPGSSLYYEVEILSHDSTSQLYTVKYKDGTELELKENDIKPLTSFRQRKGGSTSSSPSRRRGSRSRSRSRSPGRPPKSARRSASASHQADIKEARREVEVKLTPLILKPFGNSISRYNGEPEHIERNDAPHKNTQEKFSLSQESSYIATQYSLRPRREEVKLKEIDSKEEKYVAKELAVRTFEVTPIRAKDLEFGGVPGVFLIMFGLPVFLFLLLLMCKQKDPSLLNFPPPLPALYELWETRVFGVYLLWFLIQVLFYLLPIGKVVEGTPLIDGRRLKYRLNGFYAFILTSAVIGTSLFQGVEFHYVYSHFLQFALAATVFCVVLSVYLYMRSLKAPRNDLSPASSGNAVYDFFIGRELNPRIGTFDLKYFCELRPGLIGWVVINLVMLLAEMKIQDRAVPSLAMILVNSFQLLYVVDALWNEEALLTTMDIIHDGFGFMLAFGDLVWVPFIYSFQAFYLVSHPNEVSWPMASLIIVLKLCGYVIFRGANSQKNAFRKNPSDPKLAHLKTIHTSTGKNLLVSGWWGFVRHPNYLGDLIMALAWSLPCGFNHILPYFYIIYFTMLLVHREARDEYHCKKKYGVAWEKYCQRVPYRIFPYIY
The description is as above. As for the experimental part: as §1
With WGWDEMLNDPEIMRIV, the “phage ELISA signal ratio” value came to 7.63.

The target of another assay is PAF1 165-376 Paf1 (domain begin residue: 165, domain end residue: 376), Q8N7H5. The assay is described as above. The method, then:
as §1
WGWDEMLNDPEIMRIV: the “phage ELISA signal ratio” value turned out to be 6.83.

The next assay addresses RBBP8 722-897 SAE2 (domain begin residue: 722, domain end residue: 897), Q99708. The assay is described as above. The method, then: as §1
For WGWDEMLNDPEIMRIV, the “phage ELISA signal ratio” value is 6.44.

Another assay deals with SETD1A 2-220 RRM_1 (domain begin residue: 2, domain end residue: 220), O15047. The description is as above. The method, then:
as §1
In the case of WGWDEMLNDPEIMRIV, the “phage ELISA signal ratio” value was 7.71.

The target of another assay is T3, SND1 650-910 TUDOR+SNase (domain begin residue: 650, domain end residue: 910), Q7KZF4.
T3 chain: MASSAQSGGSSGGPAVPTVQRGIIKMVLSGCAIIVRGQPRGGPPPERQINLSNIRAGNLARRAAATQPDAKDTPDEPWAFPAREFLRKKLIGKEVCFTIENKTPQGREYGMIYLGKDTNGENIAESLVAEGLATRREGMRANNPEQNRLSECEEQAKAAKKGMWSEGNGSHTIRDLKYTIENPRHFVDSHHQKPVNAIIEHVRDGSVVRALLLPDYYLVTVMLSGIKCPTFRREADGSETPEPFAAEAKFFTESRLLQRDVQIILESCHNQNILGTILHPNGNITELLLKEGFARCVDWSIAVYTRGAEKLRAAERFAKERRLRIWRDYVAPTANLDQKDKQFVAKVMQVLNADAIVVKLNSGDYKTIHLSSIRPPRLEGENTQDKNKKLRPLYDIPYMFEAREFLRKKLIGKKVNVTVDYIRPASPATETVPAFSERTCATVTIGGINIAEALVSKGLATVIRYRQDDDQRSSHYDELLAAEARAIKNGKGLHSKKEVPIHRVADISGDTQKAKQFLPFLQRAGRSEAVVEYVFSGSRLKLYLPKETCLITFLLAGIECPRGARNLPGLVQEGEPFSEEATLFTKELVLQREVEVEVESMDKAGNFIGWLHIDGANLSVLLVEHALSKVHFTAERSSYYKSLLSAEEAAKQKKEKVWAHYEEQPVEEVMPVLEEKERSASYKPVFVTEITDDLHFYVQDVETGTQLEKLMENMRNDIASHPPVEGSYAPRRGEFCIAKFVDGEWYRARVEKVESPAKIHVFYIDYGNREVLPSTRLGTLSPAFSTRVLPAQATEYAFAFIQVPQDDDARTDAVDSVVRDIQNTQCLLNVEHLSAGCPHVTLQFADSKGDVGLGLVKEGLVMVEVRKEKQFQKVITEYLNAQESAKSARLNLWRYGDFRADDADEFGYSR
The assay is described as above. The method, then:
as §1
As to WGWDEMLNDPEIMRIV, the “phage ELISA signal ratio” value came to 8.1.

The target of a further assay is T4, TDRD1 261-449 TUDOR (domain begin residue: 261, domain end residue: 449), Q9BXT4.
T4 chain: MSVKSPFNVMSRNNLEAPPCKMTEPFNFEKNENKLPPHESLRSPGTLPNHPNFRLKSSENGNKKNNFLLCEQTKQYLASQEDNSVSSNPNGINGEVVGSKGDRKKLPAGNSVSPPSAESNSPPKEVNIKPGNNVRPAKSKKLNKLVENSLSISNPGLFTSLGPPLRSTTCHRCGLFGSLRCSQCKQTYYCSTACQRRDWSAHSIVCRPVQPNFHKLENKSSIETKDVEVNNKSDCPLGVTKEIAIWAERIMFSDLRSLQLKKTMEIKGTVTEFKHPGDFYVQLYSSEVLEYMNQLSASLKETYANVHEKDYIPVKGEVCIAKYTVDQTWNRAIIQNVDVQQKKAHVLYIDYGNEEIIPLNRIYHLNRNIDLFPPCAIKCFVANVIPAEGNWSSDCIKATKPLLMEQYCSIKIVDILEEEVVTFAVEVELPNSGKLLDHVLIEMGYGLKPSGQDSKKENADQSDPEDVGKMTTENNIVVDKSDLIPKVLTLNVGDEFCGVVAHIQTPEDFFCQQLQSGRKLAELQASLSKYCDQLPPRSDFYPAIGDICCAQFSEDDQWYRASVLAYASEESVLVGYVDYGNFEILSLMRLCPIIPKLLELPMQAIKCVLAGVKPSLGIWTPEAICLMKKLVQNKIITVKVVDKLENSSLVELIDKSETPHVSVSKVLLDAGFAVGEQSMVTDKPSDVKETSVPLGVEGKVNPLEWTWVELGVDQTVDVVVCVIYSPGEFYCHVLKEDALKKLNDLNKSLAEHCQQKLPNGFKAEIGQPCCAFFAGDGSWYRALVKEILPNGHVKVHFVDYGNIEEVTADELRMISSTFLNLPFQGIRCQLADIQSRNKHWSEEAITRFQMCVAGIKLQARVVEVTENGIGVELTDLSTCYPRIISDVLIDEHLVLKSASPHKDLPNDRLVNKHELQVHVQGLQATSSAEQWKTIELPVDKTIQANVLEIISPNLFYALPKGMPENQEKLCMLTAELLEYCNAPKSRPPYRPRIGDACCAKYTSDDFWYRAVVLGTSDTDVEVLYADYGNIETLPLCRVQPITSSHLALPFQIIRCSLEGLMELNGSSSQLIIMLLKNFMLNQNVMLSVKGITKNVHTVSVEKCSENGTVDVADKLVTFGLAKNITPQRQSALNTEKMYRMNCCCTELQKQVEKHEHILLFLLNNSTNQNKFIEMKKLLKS
The description is as above. The method, then: as §1
Take WGWDEMLNDPEIMRIV: the “phage ELISA signal ratio” value came to 10.8.

Another assay addresses T5, ZGPAT 120-268 zf-CCCH+TUDOR (domain begin residue: 120, domain end residue: 268), Q8N5A5.
T5 chain: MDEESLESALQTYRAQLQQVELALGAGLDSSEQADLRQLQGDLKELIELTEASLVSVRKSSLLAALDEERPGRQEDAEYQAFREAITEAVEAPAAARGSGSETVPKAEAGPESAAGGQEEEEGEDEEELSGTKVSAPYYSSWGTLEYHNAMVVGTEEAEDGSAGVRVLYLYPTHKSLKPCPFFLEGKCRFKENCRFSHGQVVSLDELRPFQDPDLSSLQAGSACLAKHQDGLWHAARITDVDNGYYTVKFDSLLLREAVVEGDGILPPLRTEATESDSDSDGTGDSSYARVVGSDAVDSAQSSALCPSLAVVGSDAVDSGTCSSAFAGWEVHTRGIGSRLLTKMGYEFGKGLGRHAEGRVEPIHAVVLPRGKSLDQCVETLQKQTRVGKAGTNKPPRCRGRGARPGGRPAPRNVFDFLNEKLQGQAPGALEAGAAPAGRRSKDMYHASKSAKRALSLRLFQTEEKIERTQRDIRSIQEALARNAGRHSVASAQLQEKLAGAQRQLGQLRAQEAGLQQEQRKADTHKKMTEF
The description is as above. The method, then:
as §1
With WGWDEMLNDPEIMRIV, the “phage ELISA signal ratio” value was found to be 7.66.

The target of another assay is T6, BTN1A1 285-479 SPRY (domain begin residue: 285, domain end residue: 479), Q13410.
T6 chain: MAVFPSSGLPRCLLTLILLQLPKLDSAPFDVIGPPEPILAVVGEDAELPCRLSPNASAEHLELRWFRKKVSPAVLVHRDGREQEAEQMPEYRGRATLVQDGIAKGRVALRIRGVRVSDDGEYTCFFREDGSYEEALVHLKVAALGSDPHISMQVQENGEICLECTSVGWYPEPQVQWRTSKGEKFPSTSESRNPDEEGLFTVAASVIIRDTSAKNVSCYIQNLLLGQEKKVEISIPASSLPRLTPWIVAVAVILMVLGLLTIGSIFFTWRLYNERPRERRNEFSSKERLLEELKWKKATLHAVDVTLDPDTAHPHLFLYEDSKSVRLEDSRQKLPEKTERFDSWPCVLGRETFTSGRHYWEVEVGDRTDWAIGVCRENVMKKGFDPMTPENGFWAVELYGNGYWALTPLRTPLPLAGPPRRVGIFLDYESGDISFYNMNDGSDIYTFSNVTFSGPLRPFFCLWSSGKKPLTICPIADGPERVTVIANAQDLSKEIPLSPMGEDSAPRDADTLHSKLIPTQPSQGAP
Described as above. As for the experimental part:
as §1
In the case of RDPHWQHKQQMQIVLM, the “phage ELISA signal ratio” value came out at 11.1.
